Results on nine molecules are retold here after PubChem BioAssay (Tox21).

Assay [1] in a line: qHTS assay to test for compound auto fluorescence at 535 nm (green) in HEK293 cells (AID 720680).
A short description of assay [2]: qHTS assay to test for compound auto fluorescence at 460 nm (blue) in HEK293 cell free culture (AID 720681). The essentials: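 Blue fluorescence (Ex 405/Em 460 nm, triamterene-equivalent) was read immediately after pin transfer of compound or DMSO into medium (DMEM, 10% FBS) without cells.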
Assay [3] is described as follows: qHTS assay to test for compound auto fluorescence at 590 nm (red) in HEK293 cell free culture (AID 720683). The essentials:
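Red-channel autofluorescence of compounds in culture medium (DMEM, 10% FBS), no cells, measured at 540/590 nm. Rose Bengal sodium is the reference fluorophore for equivalence.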
Background: qHTS replaces the single test concentration by a dilution series.

The nature of assay [4]: qHTS assay to test for compound auto fluorescence at 590 nm (red) in HepG2 cell free culture (AID 720684). A digest of the protocol:
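No cells present: MEM + 10% FBS only. Compound pinned in, red label read (540/590 nm). Activity = fluorescence equivalent to Rose Bengal sodium.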

The nature of assay [5]: qHTS assay to test for compound auto fluorescence at 460 nm (blue) in HepG2 cell free culture (AID 720685). A digest of the protocol:
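Cell-free plates of MEM plus 10% FBS received 23 nL compound or DMSO vehicle; blue-channel (405/460 nm) intensity scored against triamterene as reference fluorophore.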

Assay [6] can be described thus: qHTS assay to test for compound auto fluorescence at 535 nm (green) in HepG2 cell free culture (AID 720686).
Assay [7] can be described thus: qHTS assay to test for compound auto fluorescence at 460 nm (blue) in HepG2 cells (AID 720687). A digest of the protocol: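 Blue-channel autofluorescence (Ex/Em 405/460 nm, triamterene-equivalent) was measured after 1 hr compound exposure at 37 C, 5% CO2. Cells were HepG2, plated overnight at 37 C in MEM plus 10% FBS.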
The target of assay [8] is Glucocorticoid receptor (Homo sapiens) (UniProt P04150). Kind of assay: qHTS assay to identify small molecule agonists of the glucocorticoid receptor (GR) signaling pathway (AID 720691; active = well fitted activation curve with a large enough effect in the signal ratio in the repeat runs, not every such curve was filed as active; the % refers to the signal ratio). The essentials: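 Agonist-mode qHTS in HeLa cells stably expressing a glucocorticoid-response-element beta-lactamase reporter. Fluorescence intensity read with FRET substrate (2 h, room temperature) after 18 h compound treatment at 37 C.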

The target is the same in assay [9]. Kind of assay: qHTS assay to identify small molecule antagonists of the glucocorticoid receptor (GR) signaling pathway (AID 720692; active = well fitted inhibition curve with a large enough effect in the signal ratio in the repeat runs, not every such curve was filed as active; the % refers to the signal ratio; also: potency is read from the fitted curve at half-maximal effect). A digest of the protocol:
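Inhibition of dexamethasone-driven (5 nM final) beta-lactamase expression was measured in GRE-reporter HeLa cells over 18 h at 37C. Fluorescence was read after 2 h with the B/G FRET substrate at room temperature.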

Assay [10] can be described thus: qHTS assay to identify small molecule antagonists of the glucocorticoid receptor (GR) signaling pathway - cell viability counter screen (AID 720693). Also: nearly all actives have a fitted effect of over 55% in size.
Assay [11] can be described thus: qHTS assay for identifying genotoxic compounds that show differential cytotoxicity against isogenic chicken DT40 cell lines with known DNA damage response pathways - wild type cell line (AID 743012). Also: nearly all actives have a fitted effect of over 60% in size. Also: potency is read from the fitted curve at half-maximal effect. The essentials: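 Viability by ATP luminescence (CellTiter-Glo, 30 min RT) after 40 h compound treatment at 37 C/5% CO2, using 300 parental DNA repair-proficient DT40 cells per well.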

The nature of assay [12]: qHTS assay for identifying genotoxic compounds that show differential cytotoxicity against isogenic chicken DT40 cell lines with known DNA damage response pathways - Rev3 mutant cell line (AID 743014). Also: nearly all actives have a fitted effect of over 55% in size. Also: potency is read from the fitted curve at half-maximal effect.
Assay [13] is described as follows: qHTS assay for identifying genotoxic compounds that show differential cytotoxicity against isogenic chicken DT40 cell lines with known DNA damage response pathways - Rad54/Ku70 mutant cell line (AID 743015). Also: nearly all actives have a fitted effect of over 60% in size. Also: potency is read from the fitted curve at half-maximal effect.
Assay [14] in a line: qHTS assay to identify small molecule antagonists of the androgen receptor (AR) signaling pathway - cell viability counter screen (AID 743033; also: nearly all actives have a fitted effect of over 45% in size).
A short description of assay [15]: qHTS assay to identify small molecule antagonists of the androgen receptor (AR) signaling pathway using the MDA cell line - cell viability counter screen (AID 743041; also: nearly all actives have a fitted effect of over 45% in size). A digest of the protocol:
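Using the breast carcinoma line MDA-kb2 AR-luc, test chemicals were co-incubated with R1881 for 16 h; CellTiter-Fluor reagent, added at 15.5 h, provided a fluorescence measure of live cells.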

Assay [16] in a line: qHTS assay to identify small molecule antagonists of the thyroid receptor (TR) signaling pathway - cell viability counter screen (AID 743064). Also: nearly all actives have a fitted effect of over 50% in size. Also: potency is read from the fitted curve at half-maximal effect. A digest of the protocol: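 In-well cytotoxicity read by CellTiter-Fluor (30 min, 37 C) following 23.5 h exposure of GH3 cells bearing a TRE-luciferase sensor. Compounds were added alongside 1 nM (final) T3 to drive TR transactivation.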

Assay [17] in a line: qHTS assay to test for compound auto fluorescence at 535 nm (green) in HEK293 cell free culture (AID 720682). The essentials:
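Compounds were pin-transferred into cell-free DMEM with 10% FBS, and green fluorescence was read at excitation 485 nm and emission 535 nm. Intensities were expressed as fluorescein-equivalent values.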

For assay [18], the target named is Androgen receptor (Homo sapiens) (UniProt P10275). Kind of assay: qHTS assay to identify small molecule antagonists of the androgen receptor (AR) signaling pathway (AID 743035; active = well fitted inhibition curve with a large enough effect in the signal ratio in the repeat runs, not every such curve was filed as active; the % refers to the signal ratio; also: potency is read from the fitted curve at half-maximal effect). The essentials:
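Antagonist mode: AR-bla HEK293 cells co-treated with test compounds and agonist R1881 for 16 h at 37C, 5% CO2. Beta-lactamase activity read as FRET fluorescence after 2 h room-temperature substrate loading.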

Assay [19] has the same target. Kind of assay: qHTS assay to identify small molecule agonists of the androgen receptor (AR) signaling pathway (AID 743036; active = well fitted activation curve with a large enough effect in the signal ratio in the repeat runs, with a control signal flat, not every such curve was filed as active; the % refers to the signal ratio). A digest of the protocol: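 Activation was read as beta-lactamase FRET signal from LiveBLAzer B/G substrate, added for 2 h at room temperature. Before that, GeneBLAzer AR-UAS-bla GripTite (HEK293) cells had 16 h compound exposure at 37C.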
The target is the same in assay [20]. Kind of assay: qHTS assay to identify small molecule agonists of the androgen receptor (AR) signaling pathway using the MDA cell line (AID 743040; also: nearly all actives have a fitted effect of over 20% in size). A digest of the protocol: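 Stable MMTV-luciferase reporter in MDA-kb2 cells; note the promoter carries GR as well as AR response elements. 16 h compound treatment, 37C, 0% CO2; ONE-Glo luminescence endpoint.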

SMILES strings stand for the structures. “And” between values parts separate entries of the source, which are not always exact repeats. Equal entries are not always repeated. Records with an inconclusive call do not appear. The source holds several records for some structures; these can differ, active in one and inactive in another. The source made the active and inactive calls. Unless noted, calls follow the shape of the dose curve; as a rule, active = well fitted curve in the direction sought with a large enough effect in the repeat runs; inconclusive = weak or mixed curves; inactive = no such curve, though single readings can be large; an effect the other way counts as inactive or inconclusive.

Chain of Androgen receptor (Homo sapiens) (P10275 whole entry, looked up): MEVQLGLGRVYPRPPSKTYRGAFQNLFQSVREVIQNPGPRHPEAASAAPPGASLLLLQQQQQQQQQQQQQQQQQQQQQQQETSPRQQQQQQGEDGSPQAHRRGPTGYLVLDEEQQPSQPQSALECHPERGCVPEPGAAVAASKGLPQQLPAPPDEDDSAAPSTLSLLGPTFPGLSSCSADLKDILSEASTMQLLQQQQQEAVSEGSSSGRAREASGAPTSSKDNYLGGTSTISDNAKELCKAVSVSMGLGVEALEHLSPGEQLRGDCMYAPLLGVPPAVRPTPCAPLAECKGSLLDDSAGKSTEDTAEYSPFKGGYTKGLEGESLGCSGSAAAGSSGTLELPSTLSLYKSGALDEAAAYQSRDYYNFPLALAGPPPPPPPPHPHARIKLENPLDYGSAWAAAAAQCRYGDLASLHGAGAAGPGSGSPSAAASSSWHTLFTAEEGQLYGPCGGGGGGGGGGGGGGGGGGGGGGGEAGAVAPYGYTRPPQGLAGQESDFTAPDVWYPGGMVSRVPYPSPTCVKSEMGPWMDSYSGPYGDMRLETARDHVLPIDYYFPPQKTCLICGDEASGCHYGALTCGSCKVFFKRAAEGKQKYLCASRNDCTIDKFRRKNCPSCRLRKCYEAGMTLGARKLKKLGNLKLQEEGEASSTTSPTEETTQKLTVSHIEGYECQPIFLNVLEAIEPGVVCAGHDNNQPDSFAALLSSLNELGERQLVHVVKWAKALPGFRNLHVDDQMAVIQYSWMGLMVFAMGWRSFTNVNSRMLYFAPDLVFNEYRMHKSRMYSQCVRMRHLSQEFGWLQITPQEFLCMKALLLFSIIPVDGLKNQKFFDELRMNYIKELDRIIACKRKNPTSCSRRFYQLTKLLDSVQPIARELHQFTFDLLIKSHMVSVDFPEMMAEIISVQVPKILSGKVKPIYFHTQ
Chain of Glucocorticoid receptor (Homo sapiens) (P04150 whole entry, looked up): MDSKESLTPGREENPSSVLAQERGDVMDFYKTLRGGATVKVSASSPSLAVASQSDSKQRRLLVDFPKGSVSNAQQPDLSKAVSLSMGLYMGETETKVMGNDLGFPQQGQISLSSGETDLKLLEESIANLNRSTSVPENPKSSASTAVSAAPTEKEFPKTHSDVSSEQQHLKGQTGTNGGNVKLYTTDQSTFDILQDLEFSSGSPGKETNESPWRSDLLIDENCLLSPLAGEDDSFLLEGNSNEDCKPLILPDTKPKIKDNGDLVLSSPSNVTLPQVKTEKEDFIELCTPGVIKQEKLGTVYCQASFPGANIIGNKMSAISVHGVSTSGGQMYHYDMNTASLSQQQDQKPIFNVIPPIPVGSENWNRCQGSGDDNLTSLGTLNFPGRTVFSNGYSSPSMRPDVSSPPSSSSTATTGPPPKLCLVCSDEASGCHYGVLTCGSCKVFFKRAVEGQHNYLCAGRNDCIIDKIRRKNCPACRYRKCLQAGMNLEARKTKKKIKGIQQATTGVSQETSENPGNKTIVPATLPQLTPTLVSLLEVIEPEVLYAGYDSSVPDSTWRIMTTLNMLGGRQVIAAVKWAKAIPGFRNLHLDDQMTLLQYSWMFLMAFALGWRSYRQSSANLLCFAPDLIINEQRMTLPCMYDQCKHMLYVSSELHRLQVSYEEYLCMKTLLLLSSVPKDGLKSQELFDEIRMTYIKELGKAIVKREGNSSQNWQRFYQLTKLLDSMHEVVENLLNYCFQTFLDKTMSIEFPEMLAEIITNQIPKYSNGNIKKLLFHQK

As for `ClCC(Cl)(Cl)Cl`, the call in assay [1], in assay [2], in [3], in assay [4], in [5] and in assay [6] was inactive. For the same molecule, the result in assay [7] and in assay [8] was inactive. For the same molecule, the Potency entry in [9], in assay [10], in assay [11], in assay [12], in assay [13] and in assay [14] was “inactive” each time. The Potency result in assay [15] and in assay [16] was “inactive” throughout.

`N#Cc1ccncc1`: the outcome in assay [2], in [17], in assay [3], in assay [4], in [5] and in [6] was inactive. The result in assay [8] was inactive. The Potency entry in assay [9], in assay [10], in assay [11], in assay [12], in assay [13] and in assay [14] was “inactive” in each case. For the same molecule, the Potency result in [15] and in assay [16] was “inactive” throughout.

`CCCCN(CCCCO)N=O`: the outcome in [2], in [3], in assay [4], in [5], in [6] and in assay [7] was inactive. In addition, in [8], the call was inactive. In addition, the Potency result in [9], in assay [10], in assay [11], in assay [12], in [13] and in assay [14] was “inactive” each time. Moreover, the Potency result in [15] and in assay [16] was “inactive” each time.

Turning to `O=CNC(N1CCN(C(NC=O)C(Cl)(Cl)Cl)CC1)C(Cl)(Cl)Cl` (stereo unspecified), the molecule was called inactive in assay [2], in assay [3], in [4], in assay [5], in [6] and in assay [7]. Further, the molecule was classed as inactive in assay [8] and in assay [19]. Moreover, the Potency result in [9], in assay [10], in assay [14], in assay [20], in assay [15] and in assay [16] was “inactive” each time. Further, the Potency is 61.1 µM (active) in assay [12] and 6.16 µM (active) in assay [18].

As to `CC(CCc1ccccc1)NC(C)C(O)c1ccc(O)cc1` (stereo unspecified), the call in [2], in [17], in [3], in assay [4], in assay [5] and in assay [6] was inactive. In addition, the result in assay [7] and in assay [8] was inactive. Moreover, the Potency entry in assay [10], in assay [13] and in [15] was “inactive” each time.

On to `CCN(CC)C(C)C(=O)c1ccccc1` (stereo unspecified), for which the result in assay [2], in assay [17], in assay [3], in [4], in [5] and in assay [6] was inactive. The outcome in [7] and in assay [19] was inactive. The Potency result in assay [10], in [11], in [12], in assay [13], in [14] and in assay [18] was “inactive” in each case. Moreover, the Potency entry in assay [20], in assay [15] and in assay [16] was “inactive” in each case.

Take `C[C@H]1CCC[C@H](O)CCCCCc2cc(O)cc(O)c2C(=O)O1`: the molecule was classed as inactive in assay [2], in [3], in [4], in assay [5], in [6] and in assay [7]. The outcome in assay [8] was inactive. Besides, the Potency in assay [9] was 21.3 µM (active) and 39.2 µM (active); in assay [11], 18.8 µM (active) and 61.6 µM (active); in [12], 26.6 µM (active) and 27.5 µM (active); in assay [13] it was 16.8 µM (active) and 43.6 µM (active); in assay [16] it was “inactive and 54.9 µM (active)”. In addition, the Potency result in assay [10] and in assay [14] was “inactive” each time.

Take `N#CCCC#N`: the molecule was classed as inactive in [2], in [17], in [3], in assay [4], in [5] and in [6]. Besides, the result in [7] was inactive. Moreover, the Potency result in assay [11], in assay [12], in assay [13], in assay [14] and in [15] was “inactive” throughout.

Turning to `CCCCOC(=O)[C@@H](C)Oc1ccc(Oc2ccc(C#N)cc2F)cc1`, the call in assay [2], in assay [17], in assay [3], in [4], in [5] and in assay [6] was inactive. Also, the call in [7] and in assay [8] was inactive. In addition, the Potency entry in assay [10], in [14], in assay [15] and in [16] was “inactive” in each case. For the same molecule, the Potency in assay [11] is 34.2 µM (active); in assay [12], 30.5 µM (active); in [13], 43 µM (active).
